Drawing on PubChem BioAssay (NCATS), this text covers Potency, outcome and activity change, negative = inhibition for 40 compounds.

Assay [1] deals with Rap guanine nucleotide exchange factor 3 (Homo sapiens) (UniProt O95398). The assay is described as follows: Confirmatory qHTS for antagonist of cAMP-regulated guanine nucleotide exchange factor 3 (EPAC1) (AID 1645880).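 Also: plate controls were DMSO only for no effect and full effect of the ATA control for full effect; nearly all actives have a fitted effect of over 55% in size.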 The method in brief:
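Released BODIPY-GDP fluoresces less than Rap1-bound BODIPY-GDP; the signal is followed at 480/540 nm at 5-min intervals over 30 min, after 5 min at room temperature. Reactions contain 100 nM EPAC1, 250 nM RAP1B-BODIPY-GDP and 50 uM GDP; results are normalized to ATA and DMSO.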

For assay [2] the target is unchanged. The assay is described as follows: Confirmatory qHTS for agonist of cAMP-regulated guanine nucleotide exchange factor 3 (EPAC1) (AID 1645881).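 Also: EPAC1 catalysed release of BODIPY-GDP from Rap1B seen as fluorescence loss; 100% = effect of cAMP agonist control; nearly all actives have a fitted effect of over 75% in size.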
Assay [3] has as its target Rap guanine nucleotide exchange factor 4 (Homo sapiens) (UniProt Q8WZA2). Kind of assay: Confirmatory qHTS for agonist of cAMP-regulated guanine nucleotide exchange factor 4 (EPAC2) (AID 1645884).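 Also: nucleotide exchange releases bodipy-GDP from Rap1 and this lowers its fluorescence; % is scaled to controls: 0 for no effect and ±100 for the full control effect; nearly all actives have a fitted effect of over 65% in size.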
Assay [4] has the same target. Kind of assay: Confirmatory qHTS for antagonist of cAMP-regulated guanine nucleotide exchange factor 4 (EPAC2) (AID 1645885). Also: % is scaled to controls: 0 for no effect and ±100 for the full control effect; nearly all actives have a fitted effect of over 25% in size.
Assay [5] addresses Cytochrome P450 2C9 (Homo sapiens) (UniProt P11712). Kind of assay: Cytochrome P450 family 2 subfamily C member 9 (CYP2C9) small molecule antagonists: luciferase biochemical (cell-free) qHTS assay (AID 1645842; active = well fitted curve in the direction sought with a large enough effect in the repeat runs; an effect the other way counts as inactive or inconclusive; also: nearly all actives have a fitted effect of over 55% in size; also: potency is read from the fitted curve at half-maximal effect; as to activity change, negative = inhibition: % is scaled to controls: 0 for no effect and ±100 for the full control effect). The method in brief: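 P450-Glo CYP2C9 system: proluciferin substrate with enzyme in mix containing 0.4% BSA, 10 min at room temperature, then NADPH regeneration solution added and incubated 1 h at 37C. Detection reagent stopped reaction; luminescence read after 20 min as RLU.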

The nature of assay [6]: Primary qHTS for inhibitors of nuclear receptor binding SET domain protein 2 (NSD2) in an isogenic RCH-ACV NSD2 p.E1099K mutant (9B) (AID 1645876). Also: nearly all actives have a fitted effect of over 70% in size. Also: potency is read from the fitted curve at half-maximal effect.
Assay [7] is described as follows: Primary qHTS for inhibitors of nuclear receptor binding SET domain protein 2 (NSD2) in an RCH-ACV wild type WT cells (2C) (AID 1645877). Also: nearly all actives have a fitted effect of over 70% in size. Also: potency is read from the fitted curve at half-maximal effect.
In assay [8] the target is Papain (Carica papaya) (UniProt P00784). Kind of assay: Primary qHTS assay for inhibitors of the protease papain (AID 1645873).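 Also: papain turnover of Z-FR-AMC read as the AMC fluorescence gain over 10 min; % is scaled to controls: 0 for no effect and ±100 for the full control effect.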
A short description of assay [9]: Primary qHTS to identify inhibitors of SARS-CoV-2 cell entry (AID 1645846; calls by dose curve; also: nearly all actives have a fitted effect of over 45% in size; also: potency is read from the fitted curve at half-maximal effect). The settings on record: activity change, negative = inhibition: at 57.1 µM (top of the series) unless noted. The method in brief:
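Using luciferase-reporting pseudoviruses carrying Wuhan-Hu-1 spike, the screen tracks entry into stably ACE2-expressing cells over 48 hr. Activity is expressed relative to spike particles versus particles lacking any fusion protein.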

Several values for one entry are separate records, joined by “and”; a condition that tells them apart may be missing. Equal values may be shown once. Results filed as inconclusive are left out. Activity calls are given as the source filed them. Unless noted, calls follow the shape of the dose curve; as a rule, active = well fitted curve in the direction sought with a large enough effect; inconclusive = small, poorly fitted or top-dose-only effect, or another doubt; inactive = no such curve, though single readings can be large; an effect the other way counts as inactive or inconclusive.

Sequence of Papain (Carica papaya) (P00784 whole entry, looked up): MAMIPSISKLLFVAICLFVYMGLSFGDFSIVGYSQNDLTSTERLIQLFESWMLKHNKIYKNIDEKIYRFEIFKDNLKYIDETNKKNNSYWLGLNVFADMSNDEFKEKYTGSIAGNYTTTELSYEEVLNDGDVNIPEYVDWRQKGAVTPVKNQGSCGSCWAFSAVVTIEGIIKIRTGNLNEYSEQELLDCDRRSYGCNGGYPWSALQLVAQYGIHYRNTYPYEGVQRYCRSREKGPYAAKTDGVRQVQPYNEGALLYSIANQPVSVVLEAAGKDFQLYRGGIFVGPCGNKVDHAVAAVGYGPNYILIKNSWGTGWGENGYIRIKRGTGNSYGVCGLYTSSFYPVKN
Sequence of Cytochrome P450 2C9 (Homo sapiens) (P11712 whole entry, looked up): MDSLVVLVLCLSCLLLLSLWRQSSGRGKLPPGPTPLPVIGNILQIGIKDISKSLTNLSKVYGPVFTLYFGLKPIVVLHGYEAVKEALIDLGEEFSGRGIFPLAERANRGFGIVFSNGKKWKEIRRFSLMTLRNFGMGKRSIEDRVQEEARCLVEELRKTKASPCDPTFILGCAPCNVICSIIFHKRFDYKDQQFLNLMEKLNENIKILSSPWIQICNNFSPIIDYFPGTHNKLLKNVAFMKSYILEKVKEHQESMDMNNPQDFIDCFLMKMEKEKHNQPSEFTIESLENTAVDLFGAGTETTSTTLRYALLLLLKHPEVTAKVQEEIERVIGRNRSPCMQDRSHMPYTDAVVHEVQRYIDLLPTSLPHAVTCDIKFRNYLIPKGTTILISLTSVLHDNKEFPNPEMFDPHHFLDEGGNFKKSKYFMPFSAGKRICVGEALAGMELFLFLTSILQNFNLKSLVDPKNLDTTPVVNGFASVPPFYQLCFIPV
Sequence of Rap guanine nucleotide exchange factor 3 (Homo sapiens) (O95398 whole entry, looked up): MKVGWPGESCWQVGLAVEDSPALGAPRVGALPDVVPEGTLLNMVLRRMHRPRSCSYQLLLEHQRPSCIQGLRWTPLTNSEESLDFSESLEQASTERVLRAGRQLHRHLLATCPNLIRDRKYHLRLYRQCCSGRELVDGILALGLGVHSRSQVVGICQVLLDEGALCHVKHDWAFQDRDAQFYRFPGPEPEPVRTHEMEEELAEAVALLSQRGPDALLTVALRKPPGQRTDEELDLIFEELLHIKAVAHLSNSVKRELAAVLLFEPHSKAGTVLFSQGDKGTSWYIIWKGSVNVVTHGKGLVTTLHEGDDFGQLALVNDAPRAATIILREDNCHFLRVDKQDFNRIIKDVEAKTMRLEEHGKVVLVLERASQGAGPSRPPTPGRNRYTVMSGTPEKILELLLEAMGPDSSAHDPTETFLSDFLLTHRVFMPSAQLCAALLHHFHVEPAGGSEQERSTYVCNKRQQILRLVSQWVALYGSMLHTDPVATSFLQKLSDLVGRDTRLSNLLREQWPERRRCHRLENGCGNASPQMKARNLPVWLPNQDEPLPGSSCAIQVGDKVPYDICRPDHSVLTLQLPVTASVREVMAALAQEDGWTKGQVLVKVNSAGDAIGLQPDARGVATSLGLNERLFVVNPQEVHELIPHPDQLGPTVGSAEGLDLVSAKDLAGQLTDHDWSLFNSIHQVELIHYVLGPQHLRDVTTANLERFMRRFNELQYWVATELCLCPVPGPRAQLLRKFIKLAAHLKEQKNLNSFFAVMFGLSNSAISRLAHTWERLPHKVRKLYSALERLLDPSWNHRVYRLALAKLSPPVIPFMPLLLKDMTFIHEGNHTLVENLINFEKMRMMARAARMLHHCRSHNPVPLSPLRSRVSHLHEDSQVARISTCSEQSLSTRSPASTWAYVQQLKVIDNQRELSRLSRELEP
Sequence of Rap guanine nucleotide exchange factor 4 (Homo sapiens) (Q8WZA2 whole entry, looked up): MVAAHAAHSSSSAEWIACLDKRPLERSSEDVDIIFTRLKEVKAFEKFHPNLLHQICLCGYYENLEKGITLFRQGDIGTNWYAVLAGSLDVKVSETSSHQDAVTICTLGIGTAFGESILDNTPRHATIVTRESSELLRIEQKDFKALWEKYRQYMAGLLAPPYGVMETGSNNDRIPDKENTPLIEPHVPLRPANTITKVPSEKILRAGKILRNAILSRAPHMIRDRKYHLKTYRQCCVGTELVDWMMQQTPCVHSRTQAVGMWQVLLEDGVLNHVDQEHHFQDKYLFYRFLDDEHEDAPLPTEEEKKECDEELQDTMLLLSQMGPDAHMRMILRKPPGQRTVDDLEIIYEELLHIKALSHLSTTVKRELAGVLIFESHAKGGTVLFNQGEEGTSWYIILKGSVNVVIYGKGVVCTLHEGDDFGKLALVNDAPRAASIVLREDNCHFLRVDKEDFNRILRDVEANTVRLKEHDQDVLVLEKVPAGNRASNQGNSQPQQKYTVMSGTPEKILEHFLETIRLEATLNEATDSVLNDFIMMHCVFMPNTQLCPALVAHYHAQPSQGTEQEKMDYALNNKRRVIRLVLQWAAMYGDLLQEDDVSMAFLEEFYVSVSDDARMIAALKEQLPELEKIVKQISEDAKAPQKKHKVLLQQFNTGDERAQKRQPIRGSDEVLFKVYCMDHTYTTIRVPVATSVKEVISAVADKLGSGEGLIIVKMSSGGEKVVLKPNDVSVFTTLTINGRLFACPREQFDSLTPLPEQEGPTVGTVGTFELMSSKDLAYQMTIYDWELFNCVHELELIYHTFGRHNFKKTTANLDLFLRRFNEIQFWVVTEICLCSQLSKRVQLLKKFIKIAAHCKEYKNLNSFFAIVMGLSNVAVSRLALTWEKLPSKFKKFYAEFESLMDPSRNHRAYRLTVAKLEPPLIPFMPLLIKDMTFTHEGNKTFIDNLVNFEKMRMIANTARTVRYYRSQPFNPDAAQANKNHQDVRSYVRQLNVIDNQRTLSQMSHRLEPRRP

As to `CC(C)=CC1C(C(=O)OCc2cccc(Oc3ccccc3)c2)C1(C)C` (stereo not given), the Potency entry in assay [1] and in assay [4] was “inactive” throughout. For the same compound, the call in assay [2] and in assay [3] was inactive.
Take `CC[N+]1(C)CCCC(OC(=O)C(O)(c2ccccc2)c2ccccc2)C1` (stereo not given): the Potency result in assay [5] and in assay [6] was “inactive” each time.
In the case of `Cc1ccc2c(c1)C1CN(C)CCC1N2` (stereo not given), the Potency result in assay [5], in assay [6] and in assay [7] was “inactive” in each case.
Consider `CC(C)=CCOc1c2occc2cc2ccc(=O)oc12`, for which, in assay [5], the Potency is 0.347 µM (active). The Potency result in assay [8] is “inactive”.
For `CC(C)(N)Cc1ccc(Cl)cc1`, the Potency entry in assay [5], in assay [6] and in assay [7] was “inactive” in each case.
`c1ccc2c(c1)OCC(C1=NCCN1)O2` (stereo not given): the Potency result in [5] and in assay [8] was “inactive” each time. The Potency in [6] is 9.44 µM (active); in assay [7] it was 7.5 µM (active).
For `COc1ccc(C(CN(C)C)C2(O)CCCCC2)cc1` (stereo not given), the Potency result in assay [5], in assay [9], in assay [8], in assay [6] and in [7] was “inactive” in each case.
Regarding `CC[N+](CC)(CC)CC`, the Potency entry in [5] and in assay [6] was “inactive” throughout.
Consider `CCCN1CCC[C@@H]2Cc3[nH]ncc3C[C@H]21`, for which the Potency entry in assay [5], in [8] and in assay [6] was “inactive” throughout.
As to `CNCC(O)c1ccc(O)cc1` (stereo not given), the Potency result in assay [5], in assay [8], in [6] and in assay [7] was “inactive” in each case. The activity change, negative = inhibition in assay [9] was -17.4%.
Turning to `O=C(NC(O)C(Cl)(Cl)Cl)NC(O)C(Cl)(Cl)Cl` (stereo not given), the Potency entry in assay [5] and in assay [6] was “inactive” each time.
As for `COc1ccccc1N1CCNCC1`, the Potency result in [5] and in assay [8] was “inactive” each time.
Consider `COc1ccc(C(=O)c2c(C)n(CCN3CCOCC3)c3ccccc23)cc1`, for which the Potency in [5] is 5.49 µM (active); in [9], 31.6 µM (active); in assay [6], 23.5 µM (active); in [7], 18.8 µM (active).
With `c1ccc(C2CC2)c(OCC2=NCCN2)c1`, the Potency result in [5] and in assay [8] was “inactive” in each case.
As for `CCOP(=S)(OCC)Oc1cc(C)nc(C(C)C)n1`, the Potency in assay [5] was 1.95 µM (active). Besides, the Potency entry in assay [6] and in [7] was “inactive” each time.
For the compound `CCC(=O)C(CC(C)N(C)C)(c1ccccc1)c1ccccc1` (stereo not given), the Potency result in assay [5] is “inactive”. Moreover, in assay [6], the Potency was 34.7 µM (active).
In the case of `CN(C)CCc1ccc(O)cc1`, the Potency entry in [5], in assay [6] and in [7] was “inactive” throughout.
Take `CNC(=O)N1N=C(c2ccc(N)cc2)c2cc3c(cc2CC1C)OCO3` (stereo not given): the values for the Potency in assay [5], in [6] and in assay [7] were 1.51 µM (active), 3.65 µM (active) and 2.05 µM (active), respectively.
Taken in the same sequence, the figures for `CCN(CC)CCOC(=O)C(O)(c1ccccc1)c1ccccc1` were “inactive”, “inactive” and “inactive”.
On to `CC[C@@H](CO)NC(=O)[C@@H]1C=C2c3cccc4[nH]cc(c34)C[C@H]2N(C)C1`, for which the Potency result in [5] and in assay [6] was “inactive” throughout. The activity change, negative = inhibition in assay [9] was -4.87%.
As to `CCCN1CCC[C@@H]2Cc3nc(N)ncc3C[C@H]21`, the Potency entry in assay [5], in [8] and in [6] was “inactive” throughout.
Consider `Cc1ccc(-c2nc3ccc(C)cn3c2CC(=O)N(C)C)cc1`, for which the Potency result in [5], in [6] and in [7] was “inactive” throughout.
Take `N[C@@H](Cc1ccc(Oc2cc(I)c(O)c(I)c2)c(I)c1)C(=O)O`: the Potency in assay [5] was 3.89 µM (active). The Potency entry in assay [6] is “inactive”.
As for `CCCC(C)(COC(N)=O)COC(=O)NC(C)C` (stereo not given), the Potency result in assay [5] and in [6] was “inactive” throughout.
On to `C#CCOC(C(=O)OCCN(C)C)(c1ccccc1)c1ccccc1`, for which the Potency in assay [5] was 0.776 µM (active). Besides, the Potency result in assay [6] and in [7] was “inactive” each time.
For the compound `CCN(CC)CCN1C(=O)CN=C(c2ccccc2F)c2cc(Cl)ccc21`, the Potency result in assay [5] and in [6] was “inactive” each time.
Turning to `CC(=O)[C@H]1CC[C@H]2[C@@H]3CC[C@H]4C[C@](C)(O)CC[C@]4(C)[C@H]3CC[C@]12C`, the Potency result in assay [5], in [8], in assay [6] and in assay [7] was “inactive” throughout.
For the compound `COc1ccc(Cc2nccc3cc(OC)c(OC)cc23)cc1OC`, the Potency was 9.77 µM (active) in [5], 11.8 µM (active) in assay [6] and 5.25 µM (active) in [7].
With `C=CCN1CC[C@]23c4c5ccc(O)c4O[C@H]2C(=O)CC[C@@]3(O)[C@H]1C5`, the Potency result in assay [5] and in [6] was “inactive” in each case. Besides, the activity change, negative = inhibition in [9] is 2.17%.
For the compound `CCOC(=O)C1(c2ccccc2)CCN(CCC(C#N)(c2ccccc2)c2ccccc2)CC1`, the Potency in assay [5] is 1.55 µM (active); in assay [6], 5.96 µM (active).
In the case of `Clc1ccc(CCC(Cn2ccnc2)Sc2c(Cl)cccc2Cl)cc1` (stereo not given), the Potency in assay [5] was 0.0123 µM (active); in assay [6], 18.8 µM (active) and 18.6 µM (active).
In the case of `CCC1(C2=NCCN2)Cc2ccccc2O1` (stereo not given), the Potency entry in [5] and in assay [8] was “inactive” each time.
As to `O=C1NCN(c2ccccc2)C12CCN(CC1COc3ccccc3O1)CC2` (stereo not given), the Potency in assay [5] was 6.17 µM (active). The Potency result in assay [8] and in assay [6] was “inactive” each time.
Take `Oc1ccccc1-c1ccccc1`: the Potency result in assay [5], in assay [9] and in assay [6] was “inactive” throughout.
For the compound `N#CC(C#N)=Cc1ccc(O)c(O)c1`, the Potency result in [5] and in assay [8] was “inactive” throughout. Also, the Potency in [6] was 9.44 µM (active).
On to `O=C(O)c1ccc2[nH]cc(CCCCN3CC=C(c4ccccc4)CC3)c2c1`, for which the Potency entry in assay [5], in [6] and in [7] was “inactive” in each case.
For `NP(N)(=O)NC(=O)c1ccc(F)cc1`, the Potency entry in assay [5], in [6] and in assay [7] was “inactive” throughout.
As to `CC1OC(C)OC(C)O1` (stereo not given), the Potency result in [5], in assay [6] and in [7] was “inactive” each time.
Regarding `Clc1cccc(N2CCNCC2)c1`, the Potency entry in [5], in [6] and in assay [7] was “inactive” each time.
Consider `CC1NCCOC1c1ccccc1` (stereo not given), for which the Potency result in [5], in assay [6] and in assay [7] was “inactive” in each case.
